PubChem BioAssay AID748 (Sanford-Burnham Center for Chemical Genomics, 2007)
About 100 (0.1%) of roughly 96,000 compounds were called active. The full list was thinned out, with actives kept by preference. Results with a measured potency or affinity are listed apart. Unmarked numbers belong to inactive results.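 The calls were made as follows: active = displacement above 50% at 20 µM plus a fluorescence interference ratio under 1.5; inactive = the rest.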

target: Bcl-2-like protein 10 (Homo sapiens) (UniProt Q9HD36); assay: Bcl-B/TR3 peptide binding disruption – biochemical, fluorescence polarization, FITC-TR3 peptide, selectivity assay for Bfl-1 inhibitor project, primary screen (AID 748); conditions: FP displacement of FITC-TR3 peptide from Bcl-B; at 20 µM; active compounds read high;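 also: plate controls were wells without compound for no effect and wells lacking Bcl-B protein for full effect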

Structure (SMILES) | displacement
O=C(NCc1ccco1)c1cc(-c2ccc(F)cc2)on1 | 1.1%
CCS(=O)(=O)C(=C1NCCO1)S(=O)(=O)CC | 1.6%
Cc1cccc(C(=O)NNC2=C(C(=O)C(F)(F)F)CCC2)c1O | 10.3%
O=C(CN1C(=O)NC2(CCc3ccccc32)C1=O)c1ccc2c(c1)OCCO2 (configuration not stated) | -13.7%
CSc1nc(NCc2ccco2)c2c3c(sc2n1)CN(C)CC3 | 0.3%
COc1cccc(C(=O)NC2CC3CCCC(C2)N3CC(=O)Nc2ccc(N(C)C)cc2)c1 (configuration not stated) | 7.7%
O=C(CCc1ccccc1)OCCN1CCOCC1 | 5.9%
C=CCN1C(=O)/C(=C2/Sc3ccccc3N2C)SC1=Nc1ccccc1C | -13%
CCCOc1cc(C)nc(-c2ccccc2O)n1 | -2.4%
Cc1ccc(C)n1-c1ccc(C(=O)O)cc1 | 42.6%
CCSc1nc(O)c(Cc2ccccc2)c(=O)[nH]1 | 10.2%
CSc1nc(C)cc(NC(N)=O)n1 | -7.4%
O=C(C[n+]1ccc(C(=O)N/N=C/c2ccc(OCc3ccccc3)cc2)cc1)c1ccccc1 | 46.7%
O=C(O)c1cc(-c2ccc(/C=N/Nc3ccc(Cl)cc3)o2)ccc1Cl | -20.9%
CCOC(=O)C1=C(O)/C(=C/N(C)C)N=C1C | -3.9%
COCCCn1c2nc3ccccc3nc2c2c(=O)n(Cc3ccc(Cl)cc3)cnc21 | -3.8%
CCCCNC(=O)C1C2C=CC3(CN(Cc4ccc(C)cc4)C(=O)C13)O2 (configuration not stated) | 2.1%
CC(C)C1Nc2ccc(S(N)(=O)=O)cc2C2C=CCC21 (configuration not stated) | 25.6%
CCCC(=O)N1CCc2cc(-c3nc(N)sc3C)ccc21 | 0.7%
O=C1C(C2=NC(C(=O)O)C3C(=O)N(c4ccccc4)C(=O)C23)=C(O)c2ccccc21 (configuration not stated) | -7%
Brc1ccc(-c2cn3c(n2)CCc2ccc4cccnc4c2-3)cc1 | 1%

Structure (SMILES) | displacement
COc1ccccc1OCC(=O)NCc1ccco1 | 2.1%
COc1ccccc1-c1nnc(NC(=O)C(C)SC2=NCCS2)s1 (configuration not stated) | -10.4%
CC(C)(C)n1ncc2c(=O)n(CC(=O)NC3CCCCC3)cnc21 | -2.2%
Cc1cc(C)nc(/N=C(\N)C2=C(O)CC(C)(C)CC2=O)n1 | -12.3%
O=C1C(C=Nc2ccccc2O)=C(O)c2ccccc21 | -6.7%
Cc1ccc(CNC(=O)CCn2nc(-c3ccc(Cl)cc3)ccc2=O)cc1 | -8.8%
CCOC(=O)c1cccc(NC(=O)CSc2nc(N)cc(N)n2)c1 | -1.6%
Cn1c(SCC(=O)Nc2ccc3nc(SCC(=O)N4CCCC4)sc3c2)nnc1-c1ccccc1 | 38.1%
Cc1ccsc1/C=N/n1cnc2sc(C)c(C)c2c1=O | -9.7%
O=C(O)c1cccc(N2CCCC2)c1 | -2.4%
O=C(Nc1cccc(C(F)(F)F)c1)c1ccc2nc(-c3ccco3)c(-c3ccco3)nc2c1 | 19.6%
COc1ccc(-c2noc(CSc3nnc(Cc4ccccc4)n3-c3cccc(C)c3)n2)cc1OC | -7.5%
COc1cc(C(=O)NC2CC3CCCC(C2)N3CC(=O)Nc2ccccc2)cc(OC)c1OC (configuration not stated) | -5.3%
Cn1nnnc1SCCNCc1ccccc1F | 1.2%
O=C(N/N=C/C1C(c2ccccc2)C1(Cl)Cl)c1cccc(Br)c1 (configuration not stated) | -0.4%
O=C(N/N=C/c1cccc(F)c1)c1cc(-c2ccco2)nc2ccccc12 | 39.5%
CCN(CC)c1ccc(C(=O)OCc2cc(=O)oc3cc(O)ccc23)cc1 | 0%
Cc1cc(=O)oc2cc(OCC(=O)N3CCc4ccccc4C3)ccc12 | -2.9%
CCOc1ccc(N2C(=O)CC(N3CCN(C4CCc5ccccc5C4)CC3)C2=O)cc1 (configuration not stated) | 5.4%
COc1ccc(CN2C(=O)CN(C3CCCCCC3)C(=O)C2c2ccc(F)cc2)cc1 (configuration not stated) | -2.9%
Cn1c(=O)c2c3c(sc2n2c(SCc4ccc5c(c4)OCO5)nnc12)COC(C)(C)C3 | -8.4%

Structure (SMILES) | displacement
Cn1c(=O)c2nnn(/N=C(\c3ccccc3)C3CC3)c2n(C)c1=O | 0.7%
COc1ccc(OCC(=O)Nc2cccc3cccnc23)cc1 | -0.2%
Cc1nnc(NC(=O)NC(C)N2C(=O)C3C4C=CC(C4)C3C2=O)s1 (configuration not stated) | -30.5%
CC(=O)Nc1ccc(NC(=O)Cn2cc3c(n2)CCCC3)cc1 | -10.4%
c1coc(-c2nc(-c3ccco3)c(-c3ccco3)nc2-c2ccco2)c1 | 43.1%
O/N=C/c1cccn1-c1ccc(O)cc1 | 0.9%
CCOc1cc(N2CCOCC2)c(OCC)cc1NC(=O)CN1C(=O)NC2(CCc3ccccc32)C1=O (configuration not stated) | -7.8%
Cc1cc(NC(=O)COC(=O)C2CCN(S(=O)(=O)c3ccc(Cl)cc3)CC2)no1 | 7.5%
O=C(O)CN(c1ccc(F)cc1)S(=O)(=O)c1ccc2c(c1)OCCO2 | -1.7%
Clc1ccc2nc(CN3CCCCCC3)cn2c1 | -3.6%
COC(=O)CCc1c(C)[nH]c(C(=O)OCc2ccccc2)c1C | -0.4%
COc1cc2c(cc1OC)CN(C(C)C(=O)Nc1ccc(NC(C)=O)cc1)CC2 (configuration not stated) | 2.9%
COC(=O)c1cc(C(=O)OC)n(Cc2ccc(F)cc2)n1 | -10.3%
COc1ccc2c3c(cccc13)N(C)N=C2C | 20.3%
C/C(N)=C(/C#N)C(=O)CSc1nnc(Nc2cccc(C)c2C)s1 | -1.5%
CCN1CCN(c2cc(C)c3cc(NC(=O)c4cccnc4Cl)ccc3n2)CC1 | 25.4%
CCSc1nnc(NC(=O)c2ccccn2)s1 | 2.1%
CC(NC(=O)CSc1nnc(CC(=O)Nc2ccc(Cl)c(Cl)c2)n1C)c1ccccc1 (configuration not stated) | -13.6%
O=C(Nc1ccc(N2CCOCC2)cc1)c1ccc2nc(-c3ccco3)c(-c3ccco3)nc2c1 | 0%
COc1ccccc1NC(=O)Cc1noc(CSc2cccc[n+]2[O-])n1 | -8.6%
